Measurements from PubChem BioAssay (NCATS).
Results filed as inconclusive are left out. The source made the active and inactive calls. Calls follow the shape of the dose curve; as a rule, active = well fitted inhibition curve with a large enough effect; inconclusive = small, poorly fitted or top-dose-only effect; inactive = no such curve, though single readings can be large or run the other way.

Test: Primary qHTS for small molecule stabilizers of the endoplasmic reticulum resident proteome: Secreted ER Calcium Modulated Protein (SERCaMP) assay (AID 1508630)
Conditions: SH-SY5Y GLuc-SERCaMP (Gaussia luciferase released on ER calcium loss) secretion, thapsigargin, luminescence; series mostly up to 38.4 µM
How it was run: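 The SH-SY5Y reporter protocol was run at 3 concentrations up to 38.3 uM (primary) or 11 concentrations (follow-up): 16 h compound, 100 nM thapsigargin for 4 h, then extracellular luciferase luminescence.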

Potency, inactive:
CC1NC(C(=O)O)Cc2c1[nH]c1ccccc21 (stereo not given)
CC(=O)Nc1ccccc1C(=O)C(=O)O
COc1cc2c(cc1OC)C1N(CC2)C(=O)CCC12C(=O)CCCC2=O (stereo not given)
C[C@@]12CC(=O)C3=C(CCCC3=O)N1CCc1ccccc12
COc1ccc2c(c1OC)C(=O)N1c3ccccc3C(=O)OC21 (stereo not given)
COc1ccccc1/C=C\C(=O)OC[C@@H]1CCCN2CCCC[C@H]12
COc1cc(=O)n(C)c2c(OCC3OC(C)(C)OC3(C)C)cccc12 (stereo not given)
O=C(O)c1ccc(-c2ccc3cc(C45CC6CC(CC(C6)C4)C5)c(O)cc3c2)cc1
Nc1nc(=S)c2ncn([C@@H]3O[C@H](CO)[C@@H](O)[C@H]3O)c2[nH]1
COc1c2c(nc3occc13)C(CC=C(C)C)(OC)C(=O)C=C2 (stereo not given)
CC1=C(C(N)=O)N2C(=O)[C@@H](NC(=O)Cc3ccccc3)C2SC1 (stereo not given in full)
COc1cc(C)c(CC/C(C)=C/C=C/C(C)=O)c(C)c1C
COc1cc(C2=N/C(=C\c3ccccc3)C(=O)O2)cc(OC)c1OC
COc1ccc(C2c3[nH]c4ccccc4c3CC3C(=O)N(CCc4ccc(OC)c(OC)c4)CC(=O)N32)cc1 (stereo not given)
O=c1ccc2ccc(O[C@@H]3O[C@H](CO)[C@@H](O)[C@H](O)[C@H]3O)c(O)c2o1
COc1ccccc1Oc1coc2cc(O)ccc2c1=O
C=CC(C)(O)CC1[C@@]2(C)CCCC(C)(C)C2CC[C@]1(C)O (stereo not given in full)
CN1CCN(c2ccc(Nc3c4ccccc4nc4ccccc34)cc2)CC1
COc1cc2c(cc1O)-c1ccccc1CN(C)C2
CC12CC[C@@](C(=O)O)(C(=O)C1=O)C2(C)C
C=C(C(=O)O)[C@@H]1CC[C@@]2(C)CCC[C@](C)(O)[C@@H]2C1
O=c1[nH]c(-c2ccccc2O)nc2ccccc12
COc1c(C2=CC(=O)N(C)C2=O)c2c(n1C)C(=O)c1ccccc1C2=O
CN(C)C(=O)OC1=C(c2ccccc2)Sc2ccccc2-n2cccc21
COc1cc2c(cc1OC)C(c1ccccc1)=NCC2
C=C(C)C(=O)OC[C@@H]1CCC[N@+]2(C)CCCCC12 (stereo not given in full)
CC(=O)OC[C@@]1(O)C[C@@]23CC[C@@H]4c5ccoc5CC[C@@]4(C)[C@@H]2CCC1C3
Cc1cc(O)c(C)c2c1CC[C@H]1[C@H](C)C(=O)O[C@H]21
COc1c(CO)cc(CO)cc(CO)c1=O
COc1ccc(/C=C/C(=O)/C=C/c2ccc(OC)cc2OC)c(OC)c1
COC(=O)N1c2ccccc2C23[C@@H]4CN5CCC[C@]6(CCC12C(O)(C6)C4=O)[C@H]53
COc1ccc([C@H]2O[C@@H](c3ccc(OC)c(OC)c3)[C@H](C)[C@@H]2C)cc1OC
C/C(Nc1ccc2oc(=O)ccc2c1)=C1/C(=O)CC2[C@@H]1C2(C)C (stereo not given in full)
COc1cccc(C(=O)CC2c3c(c(Br)c4c(c3OC)OCO4)CCN2C)c1 (stereo not given)
O=C1Nc2ccccc2C(=O)N2CCC[C@@H]12
COc1ccc(-c2cnc(-c3cccnc3)o2)cc1
COc1cc(/C=C/C(=O)c2c(O)cc(C)oc2=O)ccc1O
CC(C)(O)[C@@H]1CCC[N+]2(C)CCCC[C@H]12 (stereo not given in full)
C=CC(C1=CC(=O)C=CC1=O)c1ccc(O)cc1 (stereo not given)
O=C(O)C1CCC[C@@H]2[C@@H]3CC(CN12)[C@@H]1CCCCN1C3 (stereo not given in full)
